HepG2 viability: counter-screen for TGF-b inhibitors: cytotoxicity in HepG2 cells. HepG2 CAGA-GFP viability, ATP luminescence, 18 h. Potency, µM (top dose mostly 46.1 µM), without a hit: at the top dose activity change, negative = cytotoxicity, hits mostly cytotoxic. 0.76% of 410,000 active. AID 588856
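HepG2 CAGA-GFP cells (1000/well, DMEM with 1% FBS) received compound, then TGF-beta at 500 pg/mL final, and were incubated 18 hours at 37 degrees C. Viability was read by CellTiter-Glo luminescence. Media-only wells were set as complete cell-killing and DMSO as no toxicity.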
TGFb inhibitor: TGF-b pathway inhibition | 1.2% of 410,000 active | HepG2 CAGA-GFP TGF-b/SMAD3 reporter, GFP fluorescence, 18 h; TGF-beta stimulated, 500 pg/mL final | Potency, µM (titrated, usually from 46.1 µM), inactives show at the top dose activity, negative = inhibition, usual class: inhibitors; also: % is scaled to controls: 0 for no effect and ±100 for the full control effect; nearly all actives have a fitted effect of over 65% in size
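TGF-beta reporter screen: HEPG2 CAGA-GFP, 1% FBS, 500 pg/mL TGF-beta final, 18 h; per-cell GFP summed per well; curves fitted and categorized by class.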
HT1080 IDH1KD tx: toxicity to HT-1080 IDH1 knockdown cells (counter line); Potency, µM (titrated, usually from 46.1 µM), without a hit: at the top dose activity, negative = toxicity, most hits filed as cytotoxic; 2% of 360,000 active; HT-1080 IDH1 knockdown viability, ATP luminescence, 48 h;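 also: 0% = DMSO wells and -100% = cell-free medium wells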
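CellTiter-Glo luminescence after 48 h compound exposure at 37 degrees C of IDH1-knockdown HT-1080 cells in 5% FBS RPMI. %Activity scaled between DMSO wells and cell-free media wells, with curves fitted and assigned curve classes.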
S2 tox: cell viability loss in ATXN counter-screen; Potency, µM (series often up to 56.7 µM), hits mostly cytotoxic; 0.49% of 400,000 active; S2 cells (HEK-293 line with an ATXN2-luciferase reporter) viability, CellTiter-Fluor protease fluorescence, 24 h; also: nearly all actives have a fitted effect of over 40% in size
ATXN2 expr inh: reduces ATXN2 reporter expression in HEK-293 cells; 0.72% of 360,000 active; HEK-293 ATXN2-luciferase reporter, luminescence, 24 h; AID 1745845; Potency, µM (doses to about 57 µM), without a hit: at the highest dose activity change, negative = inhibition, usual class: inhibitors; also: % is scaled to controls: 0 for no effect and ±100 for the full control effect; nearly all actives have a fitted effect of over 55% in size
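qHTS (up to 57 uM final) was run with 24 h compound exposure of reporter cells at 37 °C. Each well was multiplexed: SteadyGlo luminescence measured ATXN2-luciferase expression after a fluorogenic Gly-Phe-AFC viability readout (25 uM final).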
HT1080-NT tox: kills 2HG-producing HT-1080-NT fibrosarcoma cells; HT-1080-NT fibrosarcoma viability, CellTiter-Glo ATP luminescence, 48 h; Potency, µM (highest dose often 46.1 µM), inactives show top-dose activity, negative = less viability, hits mostly cytotoxic; 1.6% of 360,000 active; AID 686970;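 also: NT is the 2HG producing partner of a matched IDH1 knockdown line; 0% = DMSO-treated cells and -100% = media-only wells without cells; nearly all actives have a fitted effect of over 55% in size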
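Luminescent CellTiter-Glo readout after 48 hours of compound exposure at 37 degrees C defined viability of HT-1080-NT cells. Activity was normalized to DMSO wells and cell-free media wells; concentration-response curves were fitted and assigned curve classes.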
Starred values were filed as active, the others as inactive; ! = repeats disagree; [ ] = remark or other dose. Hits are enriched below; roughly 3.8% of the tested compounds scored in any of these assays. Calls follow the shape of the dose curve; as a rule, active = well fitted curve in the direction sought with a large enough effect; inconclusive = small, poorly fitted or top-dose-only effect, or another doubt; inactive = no such curve, though single readings can be large; an effect the other way counts as inactive or inconclusive. Potency is read from the fitted curve at half-maximal effect.

`FC(F)Sc1ccc(NC(=S)NCc2ccccc2)cc1` gave HepG2 viability -14%, TGFb inhibitor inconclusive, HT1080 IDH1KD tx 21µM*, S2 tox inactive, ATXN2 expr inh -14%[11.3 µM] and HT1080-NT tox inconclusive.
`CC1CN(c2ccc(Cl)cc2)c2nc3c(c(=O)n(CC(=O)O)c(=O)n3C)n2C1` (stereo not drawn) gave HepG2 viability -14%, TGFb inhibitor 2%, S2 tox inactive and ATXN2 expr inh 3%.
For O=C(c1cnn2c1NC(c1ccco1)CC2C(F)(F)F)N1CCN(c2cccc(Cl)c2)CC1 (stereo not drawn) the results were HepG2 viability -14%, TGFb inhibitor inconclusive, HT1080 IDH1KD tx 18µM*, S2 tox inactive, ATXN2 expr inh inconclusive and HT1080-NT tox 15µM*.
Screening c1ccc(-c2nc(NCCCn3ccnc3)c3oc4ccccc4c3n2)cc1 returned HepG2 viability 20µM*, TGFb inhibitor inconclusive, HT1080 IDH1KD tx inconclusive, S2 tox inconclusive, ATXN2 expr inh inconclusive and HT1080-NT tox inconclusive.
`CCOC(=O)c1[nH]c(C)c(C(=O)Nc2cc(Cl)ccc2C)c1C` gave HepG2 viability 1%, TGFb inhibitor 4%, HT1080 IDH1KD tx 0.089µM*, S2 tox inconclusive, ATXN2 expr inh -2% and HT1080-NT tox 0.32µM*.
COc1ccc(S(=O)(=O)NCC(c2ccco2)S(=O)(=O)c2ccc(C)cc2)cc1C (stereo not drawn) was read as HepG2 viability -5% and TGFb inhibitor 10µM*.
Cn1c(-c2ccccc2)cc2c3no[n+]([O-])c3ccc21 was read as HepG2 viability -19%, TGFb inhibitor inconclusive, HT1080 IDH1KD tx 4.1µM*, S2 tox inconclusive, ATXN2 expr inh inconclusive and HT1080-NT tox 2.3µM*.
`NC(Cc1ccc(C(F)(F)F)cc1)c1csc(Nc2ccc(C(=O)NCc3ccco3)cn2)n1` (stereo not drawn) gave HepG2 viability 20µM*, TGFb inhibitor inconclusive, HT1080 IDH1KD tx 7.3µM*, S2 tox 22µM*, ATXN2 expr inh 13µM* and HT1080-NT tox 12µM*.
For COc1ccc(NC(=O)c2cc3ccccc3cc2OC)cc1 the results were HepG2 viability -1%, TGFb inhibitor -4%, HT1080 IDH1KD tx 16µM*, S2 tox inactive, ATXN2 expr inh 64% and HT1080-NT tox 16µM*.
Screening CCCCCCCC/C=C\CCCCCCCC(=O)NCCc1ccc(O)c(O)c1 returned HepG2 viability -44%, TGFb inhibitor inconclusive, HT1080 IDH1KD tx 23µM*, S2 tox 25µM*, ATXN2 expr inh 16µM* and HT1080-NT tox 4.6µM*.
Cc1cc2c(cc1C)N[C@]1(C[C@H]3CCCC(=O)N4CC[C@@H](C1)[C@@H]34)C(=NC1CCCCC1)N2 was read as HepG2 viability -27% and TGFb inhibitor inconclusive.
For O=C(c1noc2c1CCCCC2)N1CCN(c2cccc(C(F)(F)F)c2)CC1 the results were HepG2 viability -31% and TGFb inhibitor inconclusive.
For O=C(Nc1ccc(N2CCN(C(=O)c3ccc(Cl)cc3)CC2)cc1)c1ccc2c(c1)OCCO2 the results were HepG2 viability -6%, TGFb inhibitor inconclusive, HT1080 IDH1KD tx -19%, S2 tox inconclusive, ATXN2 expr inh inconclusive and HT1080-NT tox inconclusive.
Screening O=C1NC(=O)C(=Cc2ccccc2[N+](=O)[O-])S1 returned HepG2 viability -9%, TGFb inhibitor -5%, HT1080 IDH1KD tx inconclusive, S2 tox inactive, ATXN2 expr inh -37% and HT1080-NT tox 21µM*.
`O=C1c2[nH]nc(-c3ccccc3)c2C(c2ccccc2)N1c1cccc(C(F)(F)F)c1` (stereo not drawn) gave HepG2 viability 18µM*, TGFb inhibitor inconclusive, S2 tox inconclusive and ATXN2 expr inh inconclusive.
Screening O=C(O)Cn1nnc(-c2cccs2)n1 returned HepG2 viability 3.2µM*, TGFb inhibitor -3%, HT1080 IDH1KD tx 3%, S2 tox inactive, ATXN2 expr inh 1% and HT1080-NT tox 2%.
Oc1ccccc1Nc1nc(NCc2ccco2)c2ccccc2n1 was read as HepG2 viability -74%, TGFb inhibitor inconclusive, HT1080 IDH1KD tx -6%, S2 tox inactive and HT1080-NT tox -13%.
Cc1cccc(Nc2nc(-c3ccc(F)cc3)cs2)n1 was read as HepG2 viability -15%, TGFb inhibitor 0%, HT1080 IDH1KD tx -15%, S2 tox inconclusive, ATXN2 expr inh inconclusive and HT1080-NT tox -3%.
`CC1(C)S[C@@H]2[C@H](NC(=O)C(c3ccccc3)S(=O)(=O)O)C(=O)N2[C@H]1C(=O)O` (stereo partly drawn) gave S2 tox inactive and ATXN2 expr inh -4%.
For CCC(C)(C)c1ccc(Oc2ccc(N)cc2)cc1 the results were HepG2 viability -23%, TGFb inhibitor inconclusive, HT1080 IDH1KD tx inconclusive, S2 tox inactive, ATXN2 expr inh 6.7µM* and HT1080-NT tox 16µM*.
`C[N+]1(CC(=O)c2ccc(I)cc2)CCCc2ccccc21` (stereo not drawn) gave HepG2 viability -41% and TGFb inhibitor -14%.
For O=C(CCCN1C(=O)c2cccc3cccc(c23)C1=O)NCc1cccnc1 the results were HepG2 viability 5%, TGFb inhibitor -10%, HT1080 IDH1KD tx -8%, S2 tox inactive, ATXN2 expr inh -14% and HT1080-NT tox -19%.
Cn1ncc2c(N3CCN(c4ccc(Cl)c(Cl)c4)CC3)ncnc21 was read as HepG2 viability -7%, TGFb inhibitor inconclusive, HT1080 IDH1KD tx inconclusive, S2 tox inactive, ATXN2 expr inh 0.95µM* and HT1080-NT tox inconclusive.

Screens deposited in PubChem by National Center for Advancing Translational Sciences (NCATS).
